In PubChem BioAssay (Tox21):
Active and inactive are the calls of the source. Unless noted, calls come from the whole dose curve; as a rule, active = well fitted curve in the direction sought with a large enough effect in the repeat runs; inconclusive = weak or mixed curves; inactive = no such curve, though single readings can be large; an effect the other way counts as inactive or inconclusive.

What was measured:
[1] = qHTS assay to identify small molecule antagonists of the thyroid receptor (TR) signaling pathway - cell viability counter screen (AID 743064); note: nearly all actives have a fitted effect of over 50% in size; note: potency is the fitted concentration of half-maximal effect
How it was run: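 Same-well viability check: GH3.TRE-Luc cells stimulated with 1 nM T3 alongside test compound for 23.5 h, followed by CellTiter-Fluor fluorescence.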

[2] = qHTS assay to identify small molecule antagonists of the thyroid receptor (TR) signaling pathway (AID 743065); note: nearly all actives have a fitted effect of over 55% in size; note: potency is the fitted concentration of half-maximal effect
How it was run: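 Antagonism measured as loss of luciferase signal in GH3 cells stably carrying a TRE-luciferase reporter, co-treated with compound and T3 (1 nM final) for 23.5 h at 37 C. Viability was read in the same well by CellTiter-Fluor.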

[3] = system: thyroid hormone receptor (rat, GH3 cells); assay: qHTS assay to identify small molecule agonists of the thyroid receptor (TR) signaling pathway (AID 743066; calls by dose curve)
[4] = molecular target: Estrogen receptor (Homo sapiens) (UniProt P03372); assay: qHTS assay to identify small molecule antagonists of the estrogen receptor alpha (ER-alpha) signaling pathway (AID 743069; active = well fitted curve in the direction sought with a large enough effect in the signal ratio in the repeat runs, not every such curve was filed as active; inconclusive = weak or mixed curves, or effect the other way; inactive = no such curve, though single readings can be large or run the other way; the % refers to the signal ratio; note: potency is the fitted concentration of half-maximal effect)
Chain of Estrogen receptor (Homo sapiens) (P03372 whole entry, looked up): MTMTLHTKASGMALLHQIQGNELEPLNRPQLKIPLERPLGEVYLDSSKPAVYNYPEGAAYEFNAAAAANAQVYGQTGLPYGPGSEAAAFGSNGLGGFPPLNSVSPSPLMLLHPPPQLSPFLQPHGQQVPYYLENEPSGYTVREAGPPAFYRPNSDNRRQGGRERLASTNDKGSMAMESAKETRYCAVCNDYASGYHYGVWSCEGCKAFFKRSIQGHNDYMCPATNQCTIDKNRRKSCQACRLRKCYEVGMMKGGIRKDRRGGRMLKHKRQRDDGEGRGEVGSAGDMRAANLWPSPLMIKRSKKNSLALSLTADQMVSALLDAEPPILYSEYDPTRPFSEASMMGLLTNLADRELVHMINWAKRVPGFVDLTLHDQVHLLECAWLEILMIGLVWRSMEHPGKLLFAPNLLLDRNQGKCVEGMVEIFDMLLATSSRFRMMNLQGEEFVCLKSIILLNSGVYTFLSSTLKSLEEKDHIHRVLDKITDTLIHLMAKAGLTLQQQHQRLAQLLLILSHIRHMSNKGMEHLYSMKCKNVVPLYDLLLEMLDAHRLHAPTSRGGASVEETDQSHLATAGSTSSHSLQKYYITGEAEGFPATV
How it was run: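 Compound effects are measured against 17beta-estradiol stimulation in HEK293 cells with a UAS-controlled beta-lactamase reporter for ER-alpha. Exposure lasts 18 hr at 37C; LiveBLAzer B/G FRET substrate follows for 2 hr at room temperature.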

[5] = qHTS assay to identify small molecule antagonists of the estrogen receptor alpha (ER-alpha) signaling pathway - cell viability counter screen (AID 743074; calls by dose curve;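 note: HEK293 cells carrying ER-alpha-UAS-bla reporter stimulated with 17beta-estradiol; nearly all actives have a fitted effect of over 45% in size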; note: potency is the fitted concentration of half-maximal effect)
[6] = molecular target: Estrogen receptor (Homo sapiens) (UniProt P03372); assay: qHTS assay to identify small molecule agonists of the estrogen receptor alpha (ER-alpha) signaling pathway (AID 743075; calls by dose curve)
[7] = molecular target: Estrogen receptor (Homo sapiens) (UniProt P03372); assay: qHTS assay to identify small molecule agonists of the estrogen receptor alpha (ER-alpha) signaling pathway using the BG1 cell line (AID 743079); details: BG1Luc4E2 cells, ERE-luciferase agonist, 22 h; activation: at 70.3 µM (top of the series); note: nearly all actives have a fitted effect of over 20% in size; note: potency is the fitted concentration of half-maximal effect
[8] = qHTS assay to identify small molecule antagonists of the estrogen receptor alpha (ER-alpha) signaling pathway using the BG1 cell line - cell viability counter screen (AID 743081);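 note: compound given together with 17beta-estradiol as the ER stimulus; nearly all actives have a fitted effect of over 45% in size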; note: potency is the fitted concentration of half-maximal effect
[9] = qHTS assay to identify aromatase inhibitors - cell viability counter screen (AID 743084);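 note: cells stimulated with testosterone during compound exposure; nearly all actives have a fitted effect of over 55% in size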; note: potency is the fitted concentration of half-maximal effect
[10] = molecular target: Aryl hydrocarbon receptor (Homo sapiens) (UniProt P35869); assay: qHTS assay to identify small molecule that activate the aryl hydrocarbon receptor (AhR) signaling pathway (AID 743085);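 note: HG2L7.5c1 human HepG2 liver cells with stably integrated DRE-driven firefly reporter; nearly all actives have a fitted effect of over 15% in size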
Chain of Aryl hydrocarbon receptor (Homo sapiens) (P35869 whole entry, looked up): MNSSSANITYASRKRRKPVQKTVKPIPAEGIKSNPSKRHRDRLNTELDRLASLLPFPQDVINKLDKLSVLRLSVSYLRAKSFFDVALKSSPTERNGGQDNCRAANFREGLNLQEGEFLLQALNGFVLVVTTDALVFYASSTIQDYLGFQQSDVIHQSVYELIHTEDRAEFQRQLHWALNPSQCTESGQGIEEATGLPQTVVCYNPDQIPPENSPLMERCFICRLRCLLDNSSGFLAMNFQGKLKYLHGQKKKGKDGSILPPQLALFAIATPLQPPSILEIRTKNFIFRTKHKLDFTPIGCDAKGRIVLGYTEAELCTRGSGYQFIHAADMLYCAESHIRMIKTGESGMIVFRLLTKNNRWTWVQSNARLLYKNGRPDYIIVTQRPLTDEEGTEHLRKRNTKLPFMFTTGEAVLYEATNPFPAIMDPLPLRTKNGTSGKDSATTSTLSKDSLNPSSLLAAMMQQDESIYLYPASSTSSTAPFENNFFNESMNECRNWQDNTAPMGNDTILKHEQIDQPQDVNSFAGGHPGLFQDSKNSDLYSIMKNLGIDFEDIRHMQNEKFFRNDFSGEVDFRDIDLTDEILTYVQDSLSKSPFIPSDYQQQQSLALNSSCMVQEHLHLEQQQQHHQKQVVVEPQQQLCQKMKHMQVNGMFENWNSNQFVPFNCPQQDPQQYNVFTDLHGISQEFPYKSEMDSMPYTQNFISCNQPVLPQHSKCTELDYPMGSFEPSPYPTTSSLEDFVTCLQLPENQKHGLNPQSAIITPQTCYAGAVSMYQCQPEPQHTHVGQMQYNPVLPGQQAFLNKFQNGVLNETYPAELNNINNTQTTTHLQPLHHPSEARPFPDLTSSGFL
How it was run: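 Reporter assay in engineered HepG2 line HG2L7.5c1, whose plasmid carries twenty dioxin responsive elements upstream of firefly luciferase. Treatment lasted 24 h at 37C; ONE-Glo luminescence gauged induction.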

[11] = qHTS assay to identify small molecule that activate the aryl hydrocarbon receptor (AhR) signaling pathway - cell viability counter screen (AID 743086); note: nearly all actives have a fitted effect of over 45% in size; note: potency is the fitted concentration of half-maximal effect
How it was run: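 Cytotoxicity counter screen: CellTiter-Fluor signal (30 min, 37 C) in 4000 HepG2 cells/well carrying the DRE-luciferase reporter, following 24 h compound exposure at 37 C.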

[12] = molecular target: Peroxisome proliferator-activated receptor gamma (Homo sapiens) (UniProt P37231); assay: qHTS assay to identify small molecule agonists of the peroxisome proliferator-activated receptor gamma (PPARg) signaling pathway (AID 743094; active = well fitted activation curve with a large enough effect in the signal ratio in the repeat runs, not every such curve was filed as active; inconclusive = weak or mixed curves, or effect the other way; inactive = no such curve, though single readings can be large or run the other way; the % refers to the signal ratio)
Chain of Peroxisome proliferator-activated receptor gamma (Homo sapiens) (P37231 whole entry, looked up): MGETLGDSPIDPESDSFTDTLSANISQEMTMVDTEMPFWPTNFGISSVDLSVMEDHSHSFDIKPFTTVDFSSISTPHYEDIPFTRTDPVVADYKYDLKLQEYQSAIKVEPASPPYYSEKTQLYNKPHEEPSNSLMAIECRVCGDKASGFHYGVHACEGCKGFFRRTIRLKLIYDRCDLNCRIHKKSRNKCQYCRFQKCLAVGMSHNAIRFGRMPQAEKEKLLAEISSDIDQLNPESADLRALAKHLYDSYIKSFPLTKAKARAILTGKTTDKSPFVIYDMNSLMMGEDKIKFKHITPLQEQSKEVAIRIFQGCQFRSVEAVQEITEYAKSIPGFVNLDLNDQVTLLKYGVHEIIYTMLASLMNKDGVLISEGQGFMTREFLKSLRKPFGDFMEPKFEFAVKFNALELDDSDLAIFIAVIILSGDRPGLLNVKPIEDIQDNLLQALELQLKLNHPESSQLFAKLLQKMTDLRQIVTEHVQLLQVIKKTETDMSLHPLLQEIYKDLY
How it was run: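 Stably transfected HEK293H cells (GeneBLAzer PPARg UAS-bla) were incubated with test substances for 17 h at 37C after a 5 h pre-incubation; beta-lactamase activity was then detected by FRET substrate fluorescence.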

[13] = qHTS assay to identify small molecule phospholipidosis (PLD) inducers (AID 1259344; active = well fitted curve in the direction sought with a large enough effect; inconclusive = small, poorly fitted or top-dose-only effect, or another doubt; inactive = no such curve, though single readings can be large; an effect the other way counts as inactive or inconclusive)
How it was run: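 Fluorescent phospholipid staining (LipidTOX Red) measured by automated microscopy in fixed HepG2 cells after 24 h treatment; nuclei counterstained with Hoechst 33342; amiodarone as reference inducer.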

[14] = molecular target: Nuclear receptor subfamily 1 group I member 2 (Rattus norvegicus) (UniProt Q9R1A7); assay: Rat pregnane X receptor (rPXR) activation by small molecules, qHTS assay (AID 1346983); details: rPXR luciferase reporter cells, One-Glo luminescence, 24 h; max activation: hits give high values; note: nearly all actives have a fitted effect of over 20% in size; note: potency is the fitted concentration of half-maximal effect
Chain of Nuclear receptor subfamily 1 group I member 2 (Rattus norvegicus) (Q9R1A7 whole entry, looked up): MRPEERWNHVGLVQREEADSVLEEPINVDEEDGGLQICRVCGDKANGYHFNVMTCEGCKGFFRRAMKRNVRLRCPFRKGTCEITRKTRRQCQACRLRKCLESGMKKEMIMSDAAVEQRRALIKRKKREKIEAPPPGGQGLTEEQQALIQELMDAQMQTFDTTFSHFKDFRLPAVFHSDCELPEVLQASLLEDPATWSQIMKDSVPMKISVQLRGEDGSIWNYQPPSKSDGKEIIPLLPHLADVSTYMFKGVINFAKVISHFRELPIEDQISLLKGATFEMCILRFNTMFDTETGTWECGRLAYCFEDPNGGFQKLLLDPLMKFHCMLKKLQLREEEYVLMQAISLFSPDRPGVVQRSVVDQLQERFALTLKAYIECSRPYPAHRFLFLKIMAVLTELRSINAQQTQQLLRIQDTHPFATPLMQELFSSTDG
How it was run: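 Luminescent readout (One-Glo luciferase, 30 min room temperature) followed 24 hr compound treatment at 37 C of rPXR cells plated 2,000 per well and preincubated 5hr; qHTS format with compounds delivered in DMSO.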

[15] = molecular target: Nuclear receptor subfamily 1 group I member 2 (Homo sapiens) (UniProt O75469); assay: Human pregnane X receptor (PXR) activation by small molecules, qHTS assay (AID 1346985); note: nearly all actives have a fitted effect of over 40% in size; note: potency is the fitted concentration of half-maximal effect
How it was run: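 DPX-2 cells (HepG2 co-transfected with a PXR response element and a CYP3A4-promoter luciferase construct) were seeded at 2,000 per well, rested 5 hr at 37C, then exposed to DMSO-dissolved compounds for 24 hr. Activation was read as luciferase luminescence.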

Aromatase (Homo sapiens) = Aromatase (Homo sapiens) (UniProt P11511); assay: qHTS assay to identify aromatase inhibitors (AID 743083); note: nearly all actives have a fitted effect of over 55% in size; note: potency is the fitted concentration of half-maximal effect
Chain of Aromatase (Homo sapiens) (P11511 whole entry, looked up): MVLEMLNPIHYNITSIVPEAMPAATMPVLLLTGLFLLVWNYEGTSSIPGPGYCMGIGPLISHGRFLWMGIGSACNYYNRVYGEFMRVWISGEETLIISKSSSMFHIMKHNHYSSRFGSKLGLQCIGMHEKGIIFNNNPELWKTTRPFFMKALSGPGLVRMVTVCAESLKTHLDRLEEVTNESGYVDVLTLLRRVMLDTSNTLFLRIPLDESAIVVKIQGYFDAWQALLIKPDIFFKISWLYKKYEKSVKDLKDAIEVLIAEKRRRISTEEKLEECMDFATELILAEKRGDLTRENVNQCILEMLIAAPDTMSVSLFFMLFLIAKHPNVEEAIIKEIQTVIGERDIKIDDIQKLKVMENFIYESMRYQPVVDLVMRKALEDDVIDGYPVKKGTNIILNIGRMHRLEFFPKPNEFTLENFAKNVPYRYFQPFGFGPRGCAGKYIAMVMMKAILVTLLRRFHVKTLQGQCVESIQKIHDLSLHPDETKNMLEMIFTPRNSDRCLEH

[16] = qHTS assay to identify small molecule antagonists of the estrogen receptor alpha (ER-alpha) signaling pathway using the BG1 cell line (AID 743080; calls by dose curve;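 note: BG1 cells stimulated with 17beta-estradiol alongside compound; nearly all actives have a fitted effect of over 25% in size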)
How it was run: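 After 5 days in phenol-red-free 10% charcoal-stripped FBS medium, BG1-Luc-4E2 cells were seeded, left 24 h at 37 C, co-treated with compounds and 17beta-estradiol for 21.5 h, then assayed for viability and luciferase.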

[17] = molecular target: Nuclear receptor subfamily 1 group I member 2 (Homo sapiens) (UniProt O75469); assay: CYP3A4 induction through human pregnane X receptor (PXR) by small molecules, qHTS assay (AID 1346984); note: nearly all actives have a fitted effect of over 40% in size
How it was run: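 DPX-2 reporter cells; 24h cpd, 37C; Luciferin-IPA 3uM final x3h; One-Glo 30 min RT; lumi read.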
% is set by controls: 0 for no effect and ±100 for the full control effect.

CC(C)c1nc(N(C)S(C)(=O)=O)nc(-c2ccc(F)cc2)c1/C=C/C(O)CC(O)CC(=O)O (stereo not given)
inactive: Potency [1] | Potency [2] | Potency [3] | Potency [4] | Potency [5] | Potency [6] | Potency [8] | Potency [9] | Potency [10] | Potency [11] | Potency [12] | Potency [13] | max activation [14] 0.498% | Potency [15]
active: Potency [7] 26.6 µM

S=C1SCN(Cc2ccccc2)CN1Cc1ccccc1
active: Potency [1] 18.8 µM | Potency [2] 18.8 µM | Potency [7] 26.6 µM | Potency [15] 14.1 µM
inactive: Potency [4] | Potency [5] | Potency [6] | Potency [8] | Potency (Aromatase (Homo sapiens)) | Potency [9] | Potency [10] | Potency [13] | max activation [14] 2.55%

CO[C@@H]1[C@@H](O[C@@H]2O[C@H](C)[C@@H](O[C@H]3C[C@@](C)(O)[C@@H](O)[C@H](C)O3)[C@H](N(C)C)[C@H]2O)[C@@H](CC=O)C[C@@H](C)[C@@H](O[C@@H]2CC[C@H](N(C)C)[C@@H](C)O2)/C=C/C=C/C[C@@H](C)OC(=O)C[C@H]1O
inactive: Potency [4] | Potency [5] | Potency [6] | Potency [7] | Potency [16] | Potency [8] | Potency (Aromatase (Homo sapiens)) | Potency [9] | Potency [11] | Potency [12] | Potency [13] | max activation [14] -4.61%

CC[N+](C)(C)Cc1ccccc1Br
inactive: Potency [4] | Potency [5] | Potency [6] | Potency [7] | Potency [16] | Potency [8] | Potency (Aromatase (Homo sapiens)) | Potency [9] | Potency [10] | Potency [11] | Potency [12] | Potency [13] | max activation [14] -1.23%

CC(=O)[C@@]1(O)CC[C@H]2[C@@H]3C=C(Cl)C4=CC(=O)[C@@H]5C[C@@H]5[C@]4(C)[C@H]3CC[C@@]21C
inactive: Potency [1] | Potency [2] | Potency [3] | Potency [5] | Potency [6] | Potency [7] | Potency [16] | Potency [8] | Potency (Aromatase (Homo sapiens)) | Potency [9] | Potency [10] | Potency [11] | Potency [12] | Potency [13] | Potency [17] | Potency [15]

COc1cc([C@@H]2c3cc4c(cc3C(O[C@@H]3O[C@@H]5COC(c6cccs6)O[C@H]5[C@H](O)[C@H]3O)C3COC(=O)[C@@H]32)OCO4)cc(OC)c1O (stereo not given in full)
active: Potency [1] 2.37 µM | Potency [2] 0.531 µM | Potency [4] 6.74 µM [inconclusive] | Potency [14] 28.2 µM | Potency [15] 10 µM
inactive: Potency [3] | Potency [5] | Potency [6] | Potency [10] | Potency [11] | Potency [13]

N[C@H](CC(=O)O)C(=O)O
inactive: Potency [1] | Potency [2] | Potency [3] | Potency [5] | Potency [6] | Potency [7] | Potency [16] | Potency [8] | Potency (Aromatase (Homo sapiens)) | Potency [9] | Potency [10] | Potency [11] | Potency [13] | max activation [14] 2.19%

CO[C@H]1C=CO[C@@]2(C)Oc3c(C)c(O)c4c(O)c(c5c(nc6cc(C)ccn65)c4c3C2=O)NC(=O)/C(C)=C\C=C[C@H](C)[C@H](O)[C@@H](C)[C@@H](O)[C@@H](C)[C@H](OC(C)=O)[C@@H]1C
active: Potency [15] 10 µM
inactive: Potency [1] | Potency [2] | Potency [3] | Potency [8] | Potency [13] | max activation [14] -6.53%

CCCCCCOc1ccc(C(=N)N(CCCC)CCCC)c2ccccc12
active: Potency [1] 5.31 µM | Potency [2] 5.31 µM | Potency [5] 9.52 µM | Potency [8] 33.5 µM | Potency (Aromatase (Homo sapiens)) 13.3 µM | Potency [9] 16.8 µM | Potency [11] 18.8 µM
inactive: Potency [10] | Potency [13] | max activation [14] -20.9%

CC(C)CN(C[C@@H](OP(=O)(O)O)[C@H](Cc1ccccc1)NC(=O)O[C@H]1CCOC1)S(=O)(=O)c1ccc(N)cc1
inactive: Potency [1] | Potency [2] | Potency [3] | Potency [4] | Potency [5] | Potency [6] | Potency [7] | Potency [16] | Potency [8] | Potency (Aromatase (Homo sapiens)) | Potency [9] | Potency [10] | Potency [11] | Potency [13] | Potency [17]
active: Potency [15] 10 µM

CCC(=O)OCC(=O)[C@@]1(OC(=O)CC)[C@H](C)C[C@H]2[C@H]3[C@H]([C@@H](O)C[C@@]21C)[C@@]1(C)C=CC(=O)C=C1C[C@H]3Cl
inactive: Potency [1] | Potency [2] | Potency [3] | Potency [5] | Potency [6] | Potency [8] | Potency (Aromatase (Homo sapiens)) | Potency [9] | Potency [10] | Potency [11] | Potency [12] | Potency [13] | Potency [15]
active: Potency [14] 3.98 µM

Cc1cc(O)c2c(c1)O[C@@]1(C)CC[C@H]3C(C)(C)CCCC34CO[C@@H]2[C@H]41 (stereo not given in full)
inactive: Potency [4] | Potency [5] | Potency [6] | Potency [8] | Potency [10] | Potency [11] | Potency [13] | Potency [17]
active: Potency [1] 18.8 µM | Potency [2] 13.3 µM | Potency (Aromatase (Homo sapiens)) 26.6 µM | Potency [9] 29.8 µM | Potency [15] 2.82 µM

COCC(=O)Nc1cc(Sc2ccccc2)ccc1N=C(NC(=O)OC)NC(=O)OC
inactive: Potency [3] | Potency [4] | Potency [5] | Potency [6] | Potency [7] | Potency [8] | Potency (Aromatase (Homo sapiens)) | Potency [9] | Potency [11] | Potency [12] | Potency [13] | max activation [14] 86.6% | Potency [15]
active: Potency [2] 23.7 µM

CCOC(=O)C1=C[C@@H](OC(CC)CC)[C@H](NC(C)=O)[C@@H](N)C1
inactive: Potency [1] | Potency [2] | Potency [3] | Potency [5] | Potency (Aromatase (Homo sapiens)) | Potency [9] | Potency [10] | Potency [11] | Potency [12] | Potency [13] | max activation [14] -4.38% | Potency [15]
